Source: PubChem
TDP1 cell CPT: growth inhibition of DT40 Tdp1-/-;hTDP1 cells with camptothecin (screen for TDP1 inhibitors). Potency, µM (doses to about 46.2 µM), actives largely listed as inhibitors. 420,000 tested, 12% active. chicken DT40 Tdp1-/-;hTDP1 cells + 20 nM CPT, ATP luminescence, 48 h; also: nearly all actives have a fitted effect of over 55% in size
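Cell growth measured by CellTiter-Glo luminescence after a minimum 48 h, 37 C compound exposure with 20 nM CPT in Tdp1-knockout DT40 cells stably expressing hTDP1, seeded 400/well; qHTS titration format.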
HT1080-NT tox: kills 2HG-producing HT-1080-NT fibrosarcoma cells; HT-1080-NT fibrosarcoma viability, CellTiter-Glo ATP luminescence, 48 h; Potency, µM (doses to about 46.1 µM), most hits filed as cytotoxic; 360,000 tested, 1.6% active; AID 686970;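 also: NT is the 2HG producing partner of a matched IDH1 knockdown line; nearly all actives have a fitted effect of over 55% in size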
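Fibrosarcoma NT cells, 750 per well in 5% FBS RPMI, were exposed to compound for 48 hours. Viability: CellTiter-Glo luminescence.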
HT1080 IDH1KD tx: kills HT-1080 cells with IDH1 knockdown. AID 686971. Potency, µM (series often up to 46.1 µM), actives largely listed as cytotoxic. HT-1080 IDH1 knockdown viability, ATP luminescence, 48 h. 360,000 tested, 2% active
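Using the IDH1-knockdown HT-1080 line run in the same batch and compound series as the NT line, viability after 48 h at 37 °C was determined by CellTiter-Glo luminescence and expressed as % activity.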
TDP1 cell noCPT: qHTS for Inhibitors of human tyrosyl-DNA phosphodiesterase 1 (TDP1): qHTS in cells in absence of CPT; DT40 Tdp1-/- hTDP1 cells, no CPT, ATP luminescence, 48 h; Potency, µM (highest dose often 46.2 µM), hits mostly inhibitors; 420,000 tested, 15% active; also: nearly all actives have a fitted effect of over 55% in size
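Readout: luminescence from CellTiter-Glo after 30 min in the dark at RT. Cells: DT40 Tdp1-/- with stable hTDP1, 400/well. Exposure: compounds alone, ≥48 hr, 37 °C.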
TGFb inhibitor: TGF-b pathway inhibition | HepG2 CAGA-GFP TGF-b/SMAD3 reporter, GFP fluorescence, 18 h; TGF-beta stimulated, 500 pg/mL final | Potency, µM (highest dose often 46.1 µM), most hits filed as inhibitors | 410,000 tested, 1.2% active | AID 588855; also: nearly all actives have a fitted effect of over 65% in size
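Inhibition was scored as loss of TGF-beta-induced (500 pg/mL final, 18 hours, 37 degrees C) GFP in HEPG2 cells carrying a CAGA-GFP reporter, in DMEM with 1% FBS. Well GFP was summed per cell; Activity was normalised to unstimulated and stimulated DMSO wells, then concentration-response fitting.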
HepG2 viability: counter-screen for TGF-b inhibitors: cytotoxicity in HepG2 cells | HepG2 CAGA-GFP viability, ATP luminescence, 18 h | Potency, µM (titrated, usually from 46.1 µM), usual class: cytotoxic | 410,000 tested, 0.76% active | AID 588856
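CellTiter-Glo luminescence gave cytotoxicity after 18 hours at 37 degrees C. The cells were HepG2 CAGA-GFP in 1% FBS DMEM, stimulated with 500 pg/mL TGF-beta after compound addition. %Activity was normalised to no-cell wells (complete cell-killing) and DMSO (no toxicity), and curves were fitted and classified.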
A number is an active result; – = inactive; ? = inconclusive; · = no result given; ! = not active in a repeat; [ ] = another dose, or the depositor's remark. In the library only some 17% were active in any assay of this set; here they are far more common. Calls follow the shape of the dose curve; as a rule, active = well fitted curve in the direction sought with a large enough effect; inconclusive = small, poorly fitted or top-dose-only effect, or another doubt; inactive = no such curve, though single readings can be large; an effect the other way counts as inactive or inconclusive.

SMILES | TDP1 cell CPT | HT1080-NT tox | HT1080 IDH1KD tx | TDP1 cell noCPT | TGFb inhibitor | HepG2 viability
O=C(NP(=O)(N1CC1)N1CC1)c1cc(I)ccc1I | 1.46µM | – | – | 2.31µM | – | –
COc1ccc(NC(=O)c2ccc(COCC(F)(F)C(F)F)cc2)cc1 | – | – | – | ? | – | –
O=Cc1cn(Cc2ccc(Br)cc2)c2ccccc12 | – | – | – | – | 1µM | –
C[C@H]1O[C@@H](O[C@H]2[C@@H](O)C[C@@H](O[C@H]3[C@@H](O)C[C@H](O[C@H]4CC[C@@]5(C)[C@H](CC[C@@H]6[C@@H]5CC[C@]5(C)[C@@H](C7=CC(=O)OC7)CC[C@]65O)C4)O[C@@H]3C)O[C@@H]2C)C[C@H](O)[C@@H]1O | 0.316µM | · | · | 0.112µM | 0.316µM | –
Cc1ccc(C)c(CN2C(=O)c3ccccc3S(=O)(=O)c3ccc(C(=O)N4CCCCCC4)cc32)c1 | ? | · | · | ? | · | –
COC1C(O)C(C)OC(OC2CCC3(C)C(CCC4C3C(O)CC3(C)C(C5=CC(=O)OC5)CCC43O)C2)C1O (configuration not stated) | 1.84µM | 1.46µM | 0.82µM | 2.06µM | 2µM | –
CCC(C)/C=C(C)/C=C/C1=CC2=C(Cl)C(=O)C(C)(OC(C)=O)C(=O)C2=CO1 (configuration not stated) | 14.6µM | – | – | ? | ? | –
CCN(CC)c1ccc(NC(=O)c2cccc(C)c2)cc1S(=O)(=O)Nc1ccccc1OC | 16.4µM | – | – | 23.1µM | – | –
CS(=O)(=O)CCN1CC2CCCC(C2)C1 | – | – | – | – | ? | –
CC(=O)OC1CC[C@]2(C)C(CCC3C2CC[C@]2(C)C(C4=CC(=O)OC4)C(OC(C)=O)CC32O)C1 (some centres not stated) | – | · | · | ? | · | ·
CCCCCn1c(=O)c(C(=O)Nc2ccccc2S(N)(=O)=O)c(O)c2ccccc21 | 6.51µM | – | ? | 4.61µM | ? | –
CO[C@H]1[C@@H](O)C[C@H](O[C@H]2[C@@H](O)C[C@H](O[C@H]3[C@@H](O)C[C@H](O[C@H]4CC[C@@]5(C)[C@H](CC[C@@H]6[C@@H]5C[C@@H](O)[C@]5(C)[C@@H](C7=CC(=O)OC7)CC[C@]65O)C4)O[C@@H]3C)O[C@@H]2C)O[C@@H]1C | 0.531µM | · | · | 0.376µM | · | ·
Cc1c(C=C2C(=O)NC(=O)NC2=O)c(=O)n(-c2ccccc2)n1C | – | – | – | – | – | –
Fc1ccc(NC(=S)NC2CC3CCC(C2)N3Cc2ccco2)cc1 (configuration not stated) | – | – | – | ? | – | –
NC(=O)OCCCc1ccccc1 | 5.31µM! | – | – | 21.1µM! | – | –
C[C@]12CC[C@H]3[C@@H](CCC4=CC(=O)CC[C@@H]43)[C@@H]1CC[C@@H]2OC(=O)CCc1ccccc1 | – | · | · | – | · | ·
COC1C(O)C(OC2CC[C@]3(C=O)C4C(OC(C)=O)C[C@@]5(C)C(C6=CC(=O)OC6)CC[C@]5(O)C4CC[C@]3(O)C2)OC(C)C1OC(C)=O (some centres not stated) | – | · | · | – | · | ·
CCCCCl | – | · | · | – | · | ·
CCCCn1c(=O)c(C(=O)Nc2ccccc2S(N)(=O)=O)c(O)c2ccccc21 | ? | ? | ? | ? | ? | –
CN(C)S(=O)(=O)c1ccc(C(=O)NNc2nc(-c3ccccc3)c3cc(Br)ccc3n2)cc1 | ? | – | – | ? | – | –
COc1cc2c(cc1/C=C/[N+](=O)[O-])OCO2 | 5.8µM | 4.11µM | 8.2µM | 2.31µM | ? | –
CC(=O)OC1CC(OC2C(O)CC(OC3C(O)CC(OC4CCC5(C)C(CCC6C5CC(O)C5(C)C(C7=CC(=O)OC7)CCC65O)C4)OC3C)OC2C)OC(C)C1OC1OC(CO)C(O)C(O)C1O (configuration not stated) | 1.3µM | 0.366µM | 0.206µM | 0.651µM | 1.41µM | –
CC[C@H](C)/C=C(C)/C=C/C1=CC2=C(Cl)C(=O)[C@@](C)(OC(C)=O)C(=O)C2=CO1 | ? | – | – | ? | – | –
Cc1nn(-c2ccccc2)c(Cl)c1C1C(C#N)=C(N)Oc2c1c(=O)oc1ccccc21 (configuration not stated) | – | – | –[9.24 µM] | – | – | –
CCc1ccc(NC2=NCCCS2)cc1 | – | – | – | ? | – | –
SMILES | TDP1 cell CPT | HT1080-NT tox | HT1080 IDH1KD tx | TDP1 cell noCPT | TGFb inhibitor | HepG2 viability
O=C(O)c1ccc2[nH]cc(CCCCN3CC=C(c4ccccc4)CC3)c2c1 | – | · | · | – | · | ·
CC(C)C[C@H]1CN([C@@H](CC(C)C)CN2CCCC2CN2C(=S)NC[C@@H]2Cc2ccc(O)cc2)C(=S)N1CC1CCCCCC1 (some centres not stated) | 18.4µM | – | – | 18.4µM | – | –
C[C@H]1O[C@@H](O[C@H]2[C@@H](O)C[C@H](O[C@H]3[C@@H](O)C[C@H](O[C@H]4CC[C@]5(C)C6CC[C@]7(C)[C@@H](C8=CC(=O)OC8)CC[C@]7(O)C6CC[C@@H]5C4)O[C@@H]3C)O[C@@H]2C)C[C@H](O)[C@@H]1O (some centres not stated) | 0.335µM | · | · | 0.376µM | · | ·
Nc1ncnc2c1ncn2[C@@H]1O[C@H](COP(=O)(O)CP(=O)(O)O)[C@@H](O)[C@H]1O | 4.11µM | ? | – | ? | – | –
O=C(NC1CC2CCCC(C1)N2)c1ccccc1 (configuration not stated) | – | – | – | – | – | –
Oc1ccc2[nH]cc(CCCCN3CC=C(c4ccccc4)CC3)c2c1 | 26.6µM | · | · | 16.8µM | · | ·
CC1O[C@@H](O[C@@H]2C(O)C[C@H](O[C@@H]3C(O)C[C@@H](OC4CC[C@@]5(C)C6CC[C@]7(C)C(C8=CC(=O)OC8)CC[C@@]7(O)C6CC[C@@H]5C4)OC3C)OC2C)CC(O)[C@H]1O (some centres not stated) | 1.03µM | · | · | 0.731µM | · | ·
